Some test systems named below: EKVX NSCLC; SN12C renal; UO-31 renal; TK-10 renal; ACHN renal; CAKI-1 renal; A498 renal; MOLT-4 leukemia; SR leukemia; RPMI-8226 leukemia; OVCAR-8 ovarian; OVCAR-5 ovarian; OVCAR-4 ovarian; SK-OV-3 ovarian; IGROV1 ovarian; HS 578T breast; NCI/ADR-RES ovarian; T-47D breast; CCRF-CEM leukemia; OVCAR-3 ovarian.
Assay in all cases: NCI-60 one-dose screen, 48 h (100 = growth as untreated, 0 = no growth, -100 = all killed)
What all share (conditions): 10 µM unless noted

Compounds without any hit were thinned out: in the full panel of roughly 83,000, 20% have a hit.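 Cells were grown in 96-well plates and exposed to the test compound at a single concentration for 48 hours; results are reported as percent growth, with values below 10 considered active.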 Values without a mark were called inactive. The source made the active and inactive calls.

As to `C=CCSc1ccc2c(c1)C(N1CCNCC1)=Nc1ccccc1O2`, the growth in the assay with EKVX NSCLC was 79.7% [8.25 µM]; in the assay with SN12C renal it was 77.3% [8.25 µM]; in the assay with UO-31 renal it was 62.1% [8.25 µM]; in the assay on TK-10 renal, 85% [8.25 µM]; in the assay on ACHN renal, 70.3% [8.25 µM]; in the assay on CAKI-1 renal, 58.8% [8.25 µM]. In addition, the growth was 75.1% [8.25 µM] in the assay with A498 renal; 49.9% [8.25 µM] in the assay with MOLT-4 leukemia; 14.4% [8.25 µM] in the assay on SR leukemia; 63.2% [8.25 µM] in the assay with RPMI-8226 leukemia; 92.5% [8.25 µM] with OVCAR-8 ovarian; 85.4% [8.25 µM] in the assay with OVCAR-5 ovarian. Further, the growth is 83.1% [8.25 µM] in the assay with OVCAR-4 ovarian; 88.2% [8.25 µM] in the assay with SK-OV-3 ovarian; 63.1% [8.25 µM] with IGROV1 ovarian; 72.1% [8.25 µM] in the assay with HS 578T breast; 87.9% [8.25 µM] with NCI/ADR-RES ovarian; 71.3% [8.25 µM] in the assay with T-47D breast.

`N#Cc1nc(-c2ccccc2)oc1N1CC[C@@H](CO)C1`: the growth with EKVX NSCLC is 98.5%; in the assay on SN12C renal it was 98.1%; in the assay with UO-31 renal it was 86.3%; in the assay on TK-10 renal, 123%; in the assay with ACHN renal, 95.9%; in the assay on CAKI-1 renal, 91.5%. The growth in the assay on CCRF-CEM leukemia is 93.6%; in the assay on MOLT-4 leukemia it was 101%; in the assay with SR leukemia, 84.6%; in the assay on RPMI-8226 leukemia it was 99.5%; in the assay on OVCAR-8 ovarian it was 100%; with OVCAR-5 ovarian it was 108%. Also, the growth with OVCAR-4 ovarian was 101%; with SK-OV-3 ovarian, 116%; with IGROV1 ovarian, 94.5%; with OVCAR-3 ovarian, 109%; in the assay with HS 578T breast it was 111%; in the assay on NCI/ADR-RES ovarian, 102%. The growth in the assay on T-47D breast is 98.1%.

For `Cn1cc(-c2cc(N)n3nc(-c4cn(C)c5ccc(Cl)cc45)cc3n2)c2cc(Cl)ccc21`, the growth is 94.9% with EKVX NSCLC; 85% with SN12C renal; 100% in the assay on UO-31 renal; 116% in the assay with TK-10 renal; 102% in the assay with ACHN renal; 83.2% with CAKI-1 renal. For the same compound, the growth in the assay with A498 renal was 73.1%; in the assay with CCRF-CEM leukemia, 24.8%; with MOLT-4 leukemia it was 51%; with RPMI-8226 leukemia, 88.5%; in the assay with OVCAR-8 ovarian it was 90.4%; in the assay on OVCAR-5 ovarian, 107%. Besides, the growth was 75.1% in the assay with OVCAR-4 ovarian; 123% with SK-OV-3 ovarian; 88.9% in the assay with IGROV1 ovarian; 84.8% in the assay with OVCAR-3 ovarian; 107% with HS 578T breast; 73.5% in the assay with NCI/ADR-RES ovarian. For the same compound, in the assay on T-47D breast, the growth was 90.7%.

As to `O=C(Nc1nc2ccc(O)cc2s1)c1cccc(C(F)(F)F)c1`, the growth in the assay on EKVX NSCLC is 55.6%; with SN12C renal, 68.9%; with UO-31 renal, 33.4%; in the assay with TK-10 renal, 80.8%; in the assay with ACHN renal it was 53%; with CAKI-1 renal, 53%. For the same compound, the growth in the assay with A498 renal was 78.9%; in the assay with CCRF-CEM leukemia, 31%; in the assay with MOLT-4 leukemia it was 34.6%; in the assay on RPMI-8226 leukemia, 46.9%; in the assay on OVCAR-8 ovarian it was 55.5%; with OVCAR-5 ovarian, 93.4%. Also, the growth is 63.6% with OVCAR-4 ovarian; 64.4% in the assay with IGROV1 ovarian; 67.2% in the assay with OVCAR-3 ovarian; 101% in the assay on HS 578T breast; 51.3% in the assay with T-47D breast.

Take `O=C(N/N=C/c1cccs1)c1[nH]c2ccc(Br)cc2c1-c1ccccc1`: the growth in the assay on EKVX NSCLC is 42.2%; with SN12C renal, 45.7%; with UO-31 renal, 49.4%; in the assay with TK-10 renal, 121%; in the assay on ACHN renal, 28.5%; in the assay with CAKI-1 renal, 25.7%. In addition, the growth in the assay on CCRF-CEM leukemia is 8.56% (active); with MOLT-4 leukemia it was 11.5%; in the assay with SR leukemia, 6.19% (active); with OVCAR-8 ovarian, 3.38% (active); with OVCAR-5 ovarian it was 46.1%; in the assay on OVCAR-4 ovarian, 72.2%. Moreover, the growth with SK-OV-3 ovarian is 36%; with IGROV1 ovarian, 18%; in the assay on OVCAR-3 ovarian it was 21.5%; with HS 578T breast, 27.2%; in the assay with NCI/ADR-RES ovarian, 17.8%; in the assay on T-47D breast, 68.4%.

In the case of `CCOC(=O)c1c(Nc2ccccc2)nn2c(N)c(C#N)c(-c3ccc(F)cc3)nc12`, the growth is 83.1% with EKVX NSCLC; 95.9% in the assay on SN12C renal; 78.9% with UO-31 renal; 109% in the assay on TK-10 renal; 81.6% with ACHN renal; 91.2% in the assay on CAKI-1 renal. Also, the growth with CCRF-CEM leukemia was 68%; with MOLT-4 leukemia it was 46%; in the assay on SR leukemia, 65%; in the assay with RPMI-8226 leukemia it was 70.4%; with OVCAR-8 ovarian, 97.4%; in the assay on OVCAR-5 ovarian, 108%. Also, the growth with OVCAR-4 ovarian is 87%; in the assay on SK-OV-3 ovarian, 93.2%; in the assay with IGROV1 ovarian it was 93.1%; in the assay with OVCAR-3 ovarian, 110%; in the assay on HS 578T breast, 79.6%; in the assay with NCI/ADR-RES ovarian it was 97.4%. In the assay with T-47D breast, the growth was 64.6%.

For `O=C1[C@H]2Cc3c([nH]c4ccccc34)[C@@H](c3ccc(Br)cc3)N2C(=O)CN1C1CCN(Cc2ccccc2)CC1`, the growth in the assay on EKVX NSCLC is 35.5%; in the assay with SN12C renal it was 12.9%; in the assay with UO-31 renal, 38.5%; in the assay with TK-10 renal, 64.3%; with ACHN renal, 30.6%; in the assay on CAKI-1 renal it was 44.9%. Moreover, the growth was 61% in the assay on A498 renal; 15.5% with CCRF-CEM leukemia; -10.6% (active) in the assay with SR leukemia; 3.9% (active) in the assay with RPMI-8226 leukemia; 41.6% with OVCAR-8 ovarian; 65% in the assay with OVCAR-5 ovarian. Further, the growth is 48.3% in the assay with OVCAR-4 ovarian; 18.7% in the assay with IGROV1 ovarian; 68.1% with OVCAR-3 ovarian; 36.7% in the assay on HS 578T breast; 19.3% in the assay on T-47D breast.

Regarding `CC(C)(C)Nc1nc2c(OCCc3ccccc3)cccn2c1-c1ccc(O)cc1`, the growth with EKVX NSCLC was 38.9%; in the assay on SN12C renal it was 64.3%; with UO-31 renal, 57.3%; with TK-10 renal it was 113%; in the assay with ACHN renal it was 65.1%; with CAKI-1 renal, 80.1%. The growth is 103% in the assay on A498 renal; 38.5% with CCRF-CEM leukemia; 32.5% in the assay on SR leukemia; 19% with RPMI-8226 leukemia; 65.9% in the assay on OVCAR-8 ovarian; 70.2% in the assay with OVCAR-5 ovarian. Besides, the growth is 65% in the assay on OVCAR-4 ovarian; 110% in the assay with SK-OV-3 ovarian; 75.4% in the assay with IGROV1 ovarian; 74.9% in the assay on OVCAR-3 ovarian; 86.7% in the assay with HS 578T breast; 50.4% with NCI/ADR-RES ovarian. Further, the growth in the assay on T-47D breast is 35.9%.

(Values after PubChem BioAssay (NCI).)
